In the library only some 1.1% were active in any assay of this set; here they are far more common.
A3G deaminase: APOBEC3G DNA deaminase inhibitors, primary screen, biochemical, fluorescence, single-stranded DNA substrate, uHTS; DNA dC->dU-editing enzyme APOBEC-3G (Homo sapiens), Q9HC16; AID 493012, 2011; recombinant A3G, ssDNA deamination FAM/TAMRA fluorescence; inhibition, % at 20 µM; 0.28% of 330,000 active;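 active means inhibition of at least 40% at 20 µM, with no more than 30% in the related APOBEC3A deaminase screen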
Target sequence (Q9HC16 whole entry, looked up): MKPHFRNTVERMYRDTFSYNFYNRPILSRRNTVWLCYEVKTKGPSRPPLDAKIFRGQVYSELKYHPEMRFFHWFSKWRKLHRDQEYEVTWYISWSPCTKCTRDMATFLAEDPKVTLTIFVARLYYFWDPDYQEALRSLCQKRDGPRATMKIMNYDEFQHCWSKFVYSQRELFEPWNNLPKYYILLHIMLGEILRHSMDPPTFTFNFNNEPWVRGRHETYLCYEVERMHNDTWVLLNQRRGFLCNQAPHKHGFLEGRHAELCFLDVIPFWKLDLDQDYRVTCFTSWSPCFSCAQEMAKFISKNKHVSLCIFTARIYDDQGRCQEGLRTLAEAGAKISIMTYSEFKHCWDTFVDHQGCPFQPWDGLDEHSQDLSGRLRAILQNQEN
A3A deaminase: APOBEC3A ssDNA deaminase inhibitors, primary screen, selectivity assay for APOBEC3G inhibitor project, biochemical, FAM/TAMRA oligo cleavage fluorescence | inhibition, % at 20 µM | AID 493011, 2011 | 0.41% of 330,000 active | recombinant A3A, FAM/TAMRA ssDNA deamination fluorescence | DNA dC->dU-editing enzyme APOBEC-3A (Homo sapiens), P31941;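 active means at least 40% inhibition at 20 µM here, with at most 30% in a related deaminase screen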
Target sequence (P31941 whole entry, looked up): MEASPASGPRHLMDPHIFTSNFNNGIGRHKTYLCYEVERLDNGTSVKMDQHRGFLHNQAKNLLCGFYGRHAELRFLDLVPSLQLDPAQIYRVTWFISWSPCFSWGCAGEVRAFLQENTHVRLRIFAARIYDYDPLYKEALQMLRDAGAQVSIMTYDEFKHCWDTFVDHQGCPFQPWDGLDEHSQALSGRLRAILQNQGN
Bfl-1 A1 inh: caspase 3/7 activation in MEF A1-2A-BIM cells, primary screen, A1 inhibitor project, cell-based, luminescence, HTS; Caspase-Glo 3/7 luminescence, 3 h; percent of clofoctol response, vehicle zero; 0.066% of 330,000 active; caspase activation, % (test concentration not listed); AID 2462, 2010;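 active means over half of replicate activation scores above 10%, or exactly half above 10 with the replicate mean above 10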
beta cell repl: inducers of MIN6 beta-cell proliferation, primary screen, ATP luminescence, uHTS | 0.29% of 330,000 active | AID 2380, 2010 | proliferation, % at 10 µM | MIN6 cells proliferation, ATPlite luminescence, 48 h; cells starved in 0.2% serum; 100% = growth in 10% serum;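 active means compounds whose signal lies at least 3.5 SD above the mean of all wells on their plate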
A3A conf: APOBEC3A deaminase inhibitors, retest, confirmation, selectivity assay for APOBEC3G inhibitor project, biochemical, single concentration, fluorescence readout; recombinant A3A, ssDNA deaminase UDG fluorescence assay; shares compounds with A3A deaminase; 63% of 1,400 active; inhibition, % at 20 µM;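 active means inhibition reaching a set limit, 80% of the first screen's cutoff, at 20 µM in any replicate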
UDG ctr A3A: E. coli UDG inhibitors, confirmation, counter-screen for APOBEC3A inhibitor project, biochemical, single concentration, fluorescence, FAM/TAMRA oligo; 1,000 tested, under 10 active; shares compounds with A3A deaminase; UDG counterscreen, FAM/TAMRA uracil oligo fluorescence; inhibition, % at 20 µM; call rule not given here
Large screens that a line does not name were inactive (follow-up assays come after a bar, where shown).

CCn1c(-c2ccco2)n[nH]c1=S	none
Cc1ccc(OCC(=O)Nc2nnc(S(=O)(=O)N3CCC(C)CC3)s2)cc1	A3A deaminase 43 | A3A conf inactive
CC[N+](C)(CC)CC(=O)OCC1C(C)C=C(C)CC1C (stereo not drawn)	A3A deaminase 73 | A3A conf 82 | UDG ctr A3A inactive
CCN(CC)c1ccc(C(=O)OCC(=O)Nc2cc(C)on2)cc1	none
CC[N+](CC)(CC)CCOc1ccc(/C=C/c2ccccc2)cc1	A3A deaminase 49 | A3A conf 76 | UDG ctr A3A inactive
O=C(Nc1ccccc1Cl)C1CCCN(c2ncnc3c2nc2n3CCCCC2)C1 (stereo not drawn)	none
O=C(CSc1nnnn1-c1ccccc1)Nc1ccc(N2CCOCC2)c(Cl)c1	A3A deaminase 64 | A3A conf 55 | UDG ctr A3A inactive
CCOC(=O)N1CCC(N(CCN(C)C)C(=S)Nc2cc(Cl)ccc2C)CC1	none
CC(OC(=O)Cc1n[nH]c(=O)c2ccccc12)C(=O)Nc1ccc(F)cc1 (stereo not drawn)	none
CCN(CC(=O)Nc1c(F)cccc1F)C(=O)c1cccc(-n2cccc2)c1	A3A deaminase 75 | A3A conf 55 | UDG ctr A3A inactive
O=C(Nc1nc2ccccc2s1)C1CCN(S(=O)(=O)c2cc([N+](=O)[O-])ccc2Cl)CC1	A3A deaminase 80 | A3A conf 40
O=C(CSc1nnnn1-c1cccc2ccccc12)Nc1ccc(N2CCOCC2)c(Cl)c1	none
CC(=O)Nc1ccc(S(=O)(=O)/N=C2/NC(=O)/C(=C\c3ccco3)S2)cc1	A3A deaminase 60 | A3A conf 32 | UDG ctr A3A inactive
O=C1OC(c2ccc3c(c2)OCO3)=N/C1=C\c1ccc(C(=O)O)cc1	A3A deaminase 40 | A3A conf 32 | UDG ctr A3A inactive
Cc1cccc(C(=O)Nc2nnc(SCC(=O)Nc3ccc4c(c3)oc3ccccc34)s2)c1	A3A deaminase 81 | A3A conf 84 | UDG ctr A3A inactive
COC/C=C/C1=CC2=CC(=O)C(C)(OC(=O)c3ccco3)C(=O)C2=CO1 (stereo not drawn)	A3A deaminase 58 | A3A conf 60
COCCCn1c(-c2ccccc2Cl)n[nH]c1=S	none
CC(C)Sc1nc2ccccc2n2cnnc12	none
CCOc1ccccc1OCCOCCOc1c(Cl)cccc1Cl	none
COc1ccc(N=C2NC(=O)/C(=C\c3ccco3)S2)cc1	A3A deaminase 64 | A3A conf 36 | UDG ctr A3A inactive
Cc1cc(N2C(=O)C(O)=C(C(=O)c3ccc(C)o3)C2c2ccc([N+](=O)[O-])cc2)no1 (stereo not drawn)	none
CCSc1nc2c(c(=O)[nH]c(=O)n2C)n1C/C=C(/C)Cl	none
COc1ccc(-c2noc(CSc3nc(-c4ccccc4)cc(=O)[nH]3)n2)cc1	A3A deaminase 56 | A3A conf inactive
COc1cccc(-n2cc3c(=O)n(C)c(=O)n(C)c3c2)c1	none
CC[N+](CC)(CC)CCOc1cccc(OCC[N+](CC)(CC)CC)c1OCC[N+](CC)(CC)CC	A3A deaminase 75 | A3A conf 92 | UDG ctr A3A inactive
CN(c1ccccc1)c1nc(N)c([N+](=O)[O-])c(Nc2ccccc2)n1	none
Cc1ccc(S(=O)(=O)NCCCN2CCCC2)cc1	none
COc1ccc(S(=O)(=O)NC(N)=NCCc2ccccc2)cc1	none
C/C=C(/C)C(=O)Nc1cccc(C2=NOC3(C2)C[C@@H](C(N)=O)N(C(=O)CC(c2ccccc2)c2ccccc2)C3)c1 (stereo partly drawn)	none
CC(C)C(NC(=O)c1ccccc1F)C(=O)NCc1ccc(F)cc1 (stereo not drawn)	A3A deaminase 40 | A3A conf inactive
C=CCN1/C(=C2/SC(=S)N(C)C2=O)Sc2ccccc21	A3A deaminase 96 | A3A conf 64
O=C(NCc1cccs1)c1cnc(Cl)c(Cl)c1	none
O=C1CCC(C(=O)N2CCOCC2)CN1Cc1ccc(Cl)cc1 (stereo not drawn)	none
CC(=O)OCCCN1C(=O)c2ccc(Br)cc2C1=O	none
CCCC(=O)Nc1ccc(-c2csc(N/N=C\c3ccncc3)n2)cc1	none
CCOC(=O)N1CCC(NC(=O)C2CCN(C(=O)N3CCOc4ccccc43)CC2)CC1	none
O=C(CNC(=O)c1cccc(F)c1)OCC(=O)N1CCCCC1	A3A deaminase 41 | A3A conf inactive
COc1ccccc1OC(C)C(=O)N1CCN(Cc2ccc3c(c2)OCO3)CC1 (stereo not drawn)	A3A deaminase 57 | A3A conf 48 | UDG ctr A3A inactive
O=C(Nc1ccccc1F)C1CCN(S(=O)(=O)c2cccnc2)CC1	none
CCC(=O)Oc1ccc(C(=O)Nc2cccc(C(=O)c3ccccc3)c2)cc1	A3A deaminase 45 | A3A conf inactive | UDG ctr A3A inactive
O=C(CCNC(=O)c1ccc([N+](=O)[O-])cc1)Nc1nccs1	A3A deaminase 47 | A3A conf inactive
O=C(Cc1ccc(S(=O)(=O)N2CCOCC2)s1)Nc1ccc2c(c1)CCC2	none
O=C(Cc1ccc(S(=O)(=O)N2CCOCC2)s1)Nc1nc2c(s1)CCCC2	A3A deaminase 78 | A3A conf 73 | UDG ctr A3A inactive
Cc1ccc2c(c1)S/C(=C/c1ccc[n+](CCO)c1)N2C	A3A deaminase 56 | A3A conf 88 | UDG ctr A3A inactive
COCc1cc(C)nc(N2CCN(Cc3ccccc3)CC2)c1C#N	A3A deaminase 72 | A3A conf 66 | UDG ctr A3A inactive
Cc1cc(N/N=C/c2ccc(O)cc2)nc(NS(=O)(=O)c2ccccc2)n1	A3A deaminase 49 | A3A conf 39 | UDG ctr A3A inactive
CC(=O)c1ccccc1NS(=O)(=O)c1cccc2nsnc12	A3A deaminase 41 | A3A conf 29 | UDG ctr A3A inactive
CCN(CC(=O)Nc1ccccc1OC)C(=O)c1cccc(-n2cccc2)c1	none
Cc1nnc(NC(=O)CSc2nnc(CC(=O)Nc3ccccc3C)n2C)s1	none
CCn1c(CNC(=O)COc2ccc(C(C)C)cc2)nnc1SCC(=O)Nc1cc(F)ccc1C	A3A deaminase 78 | A3A conf 77 | UDG ctr A3A inactive
CCCCn1c2c(c(=N)c3c1CCC3)CCC2	A3A deaminase 63 | A3A conf 78 | UDG ctr A3A inactive
COc1cccc(/C=C2\SC(=O)N(CCC(=O)N3CCC(C(=O)O)CC3)C2=O)c1	none
CCCCN(C)Cc1c(O)ccc2c(=O)c(-c3ccccc3OC)coc12	none
COc1cc(C)nc(NS(=O)(=O)c2ccc(C)cc2)n1	none
O=C(O)Cn1c(=O)c2c3c(sc2n(Cc2ccc(Cl)cc2Cl)c1=O)CCCC3	none (no result: A3G deaminase, A3A deaminase, beta cell repl)

From PubChem BioAssay
